Inconclusive results are not listed. The source made the active and inactive calls. The call rests on the fitted dose curve; in most records, active means well fitted curve in the direction sought with a large enough effect; inconclusive means small, poorly fitted or top-dose-only effect, or another doubt; inactive means no such curve, though single readings can be large; an effect the other way counts as inactive or inconclusive.
Columns and labels:
HACAT = assay: qHTS assay to identify novel small-molecules to repurpose for Merkel cell carcinoma treatment (AID 1296009); conditions: MCC and control cell lines, CellTiter-Glo viability, 72 h; at 44.8 µM (top of the series) unless noted; further: nearly all actives have a fitted effect of over 60% in size
How it was run: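 Cell viability measured by CellTiter-Glo following 72 hr compound treatment at 37 degree celsius, with NPC and MIPE libraries tested in 8- and 11-point concentration series.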

C33A = assay: Primary qHTS to identify gynecologic anti-cancer compounds using libraries of approved drugs and bioactive compounds (AID 1345084); conditions: Gynecologic cancer cell panel viability, ATPlite luminescence, 48 h; series mostly up to 57.5 µM; further: on the % scale 0 is the no-effect control and ±100 the full control effect; nearly all actives have a fitted effect of over 55% in size
How it was run: (§1)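 Cells, 1,000 per well, plated 16 h, then exposed 48 h at 37 C to compounds. Viability by ATPlite luminescence after 15 min at room temperature.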

CAOV3 = assay: as above; conditions: Gynecologic cancer cell panel viability, ATPlite luminescence, 48 h; series mostly up to 57.5 µM
How it was run: as §1

CASKI = assay: as above; conditions: Gynecologic cancer cell panel viability, ATPlite luminescence, 48 h; series mostly up to 57.5 µM
How it was run: as §1

Es-2 = assay: as above; conditions: Gynecologic cancer cell panel viability, ATPlite luminescence, 48 h; series mostly up to 57.5 µM
How it was run: as §1

HeLa = assay: as above; conditions: Gynecologic cancer cell panel viability, ATPlite luminescence, 48 h; series mostly up to 57.5 µM
How it was run: as §1

Hek293T = assay: as above; conditions: Gynecologic cancer cell panel viability, ATPlite luminescence, 48 h, control line for the selectivity index; series mostly up to 57.5 µM
How it was run: as §1

JEG-3 = assay: as above; conditions: Gynecologic cancer cell panel viability, ATPlite luminescence, 48 h; series mostly up to 57.5 µM
How it was run: as §1

OV90 = assay: as above; conditions: Gynecologic cancer cell panel viability, ATPlite luminescence, 48 h; series mostly up to 57.5 µM
How it was run: as §1

PA-1 = assay: as above; conditions: Gynecologic cancer cell panel viability, ATPlite luminescence, 48 h; series mostly up to 57.5 µM
How it was run: as §1

SKOV3 = assay: as above; conditions: Gynecologic cancer cell panel viability, ATPlite luminescence, 48 h; series mostly up to 57.5 µM
How it was run: as §1

Tov-21-G = assay: as above; conditions: Gynecologic cancer cell panel viability, ATPlite luminescence, 48 h; series mostly up to 57.5 µM
How it was run: as §1

Tov112D = assay: as above; conditions: Gynecologic cancer cell panel viability, ATPlite luminescence, 48 h; series mostly up to 57.5 µM
How it was run: as §1

Cc1oc(S(=O)(=O)N2CCCCC2)cc1NC(=O)Nc1ccccc1
inactive: outcome (HACAT) | Potency (C33A) | Potency (CAOV3) | outcome (CASKI) | Potency (Es-2) | Potency (HeLa) | Potency (Hek293T) | Potency (JEG-3) | Potency (OV90) | Potency (PA-1) | Potency (SKOV3) | Potency (Tov-21-G) | Potency (Tov112D)

CC(C)=CC[C@H]1O[C@]2(O)C([C@H]3CCC4[C@@]5(C)CC[C@H](O[C@@H]6O[C@H](CO)[C@H](O)[C@H](O[C@@H]7O[C@H](CO)[C@@H](O)[C@H](O)[C@H]7O)[C@H]6O[C@@H]6O[C@@H](C)[C@H](O)[C@@H](O)[C@H]6O)C(C)(C)C5CC[C@@]4(C)[C@]3(C)[C@H]2O)[C@@]1(C)O (some centres not stated)
inactive: outcome (HACAT) inactive [at 9.27 µM] | activity change, negative = cytotoxicity (C33A) 1.02% [at 11.6 µM] | activity change, negative = cytotoxicity (CAOV3) 7.68% [at 11.6 µM] | activity change, negative = cytotoxicity (CASKI) -0.575% [at 11.6 µM] | activity change, negative = cytotoxicity (Es-2) -1.48% [at 11.6 µM] | activity change, negative = cytotoxicity (HeLa) -4.09% [at 11.6 µM] | activity change, negative = cytotoxicity (Hek293T) 0.87% [at 11.6 µM] | activity change, negative = cytotoxicity (JEG-3) 13.4% [at 11.6 µM] | activity change, negative = cytotoxicity (OV90) -2.06% [at 11.6 µM] | activity change, negative = cytotoxicity (PA-1) 0.425% [at 11.6 µM] | activity change, negative = cytotoxicity (SKOV3) 28% [at 11.6 µM] | activity change, negative = cytotoxicity (Tov-21-G) -2.04% [at 11.6 µM] | activity change, negative = cytotoxicity (Tov112D) 6.89% [at 11.6 µM]

NC1Nc2ccccc2C1(N)CC1NC(=O)C(Cc2ccccc2)NC(=O)C(Cc2ccccc2)NC1=O (configuration not stated)
inactive: outcome (HACAT) inactive [at 17.4 µM] | Potency (C33A) | Potency (CAOV3) | outcome (CASKI) | Potency (Es-2) | Potency (HeLa) | Potency (Hek293T) | Potency (JEG-3) | Potency (OV90) | Potency (PA-1) | Potency (SKOV3) | Potency (Tov-21-G) | Potency (Tov112D)

CC(C)CC(=O)NCCn1cc(C(=O)O)c(=O)cc1C(O)c1ccccc1 (configuration not stated)
inactive: outcome (HACAT) | Potency (C33A) | Potency (CAOV3) | outcome (CASKI) | Potency (Es-2) | Potency (HeLa) | Potency (Hek293T) | Potency (JEG-3) | Potency (OV90) | Potency (PA-1) | Potency (SKOV3) | Potency (Tov-21-G) | Potency (Tov112D)

CC(=O)OC[C@@]12C(=O)C[C@@H](C)[C@]3(C[C@@H](c4ccoc4)OC3=O)[C@H]1CC[C@H](OC(C)=O)[C@]21CO1
inactive: outcome (HACAT) inactive [at 17.4 µM] | Potency (C33A) | Potency (CAOV3) | outcome (CASKI) | Potency (Es-2) | Potency (HeLa) | Potency (Hek293T) | Potency (JEG-3) | Potency (OV90) | Potency (PA-1) | Potency (SKOV3) | Potency (Tov-21-G) | Potency (Tov112D)

CC(=O)NC1C(OC2CCC3(C)C(CCC4(C)C3CC=C3C5CC(C)(C)CCC5(C(=O)O)C(O)CC34C)C2(C)C)OC(CO)C(O)C1O (configuration not stated)
inactive: outcome (HACAT) inactive [at 17.4 µM] | Potency (C33A) | Potency (CAOV3) | outcome (CASKI) | Potency (Es-2) | Potency (HeLa) | Potency (Hek293T) | Potency (JEG-3) | Potency (OV90) | Potency (PA-1) | Potency (SKOV3) | Potency (Tov-21-G) | Potency (Tov112D)

COc1cc(/C=C/C(=O)OC[C@H]2O[C@@H](OC3OC=C(C(=O)O)C4C(O)CC(C)(O)C34)[C@H](O)[C@@H](O)[C@@H]2O)cc(OC)c1O (some centres not stated)
inactive: outcome (HACAT) inactive [at 17.4 µM] | Potency (C33A) | Potency (CAOV3) | outcome (CASKI) | Potency (Es-2) | Potency (HeLa) | Potency (Hek293T) | Potency (JEG-3) | Potency (OV90) | Potency (PA-1) | Potency (SKOV3) | Potency (Tov-21-G) | Potency (Tov112D)

C[C@H]1[C@H](C)CC[C@]2(C(=O)OC3OC(CO)C(O)C(O)C3O)CC[C@]3(C(=O)O)C(=CCC4[C@@]5(C)CC[C@H](O[C@@H]6O[C@@H](C)[C@H](OC7OC(CO)C(O)C(O)C7O)[C@@H](O)[C@H]6O)C(C)(C)C5CC[C@]43C)[C@H]12 (some centres not stated)
inactive: outcome (HACAT) inactive [at 9.27 µM] | activity change, negative = cytotoxicity (C33A) -28.6% [at 11.6 µM] | activity change, negative = cytotoxicity (CAOV3) 3.53% [at 11.6 µM] | activity change, negative = cytotoxicity (CASKI) 6.49% [at 11.6 µM] | activity change, negative = cytotoxicity (Es-2) 4.54% [at 11.6 µM] | activity change, negative = cytotoxicity (HeLa) -0.904% [at 11.6 µM] | activity change, negative = cytotoxicity (Hek293T) 6.98% [at 11.6 µM] | activity change, negative = cytotoxicity (JEG-3) 7.38% [at 11.6 µM] | activity change, negative = cytotoxicity (OV90) 2.97% [at 11.6 µM] | activity change, negative = cytotoxicity (PA-1) -4.62% [at 11.6 µM] | activity change, negative = cytotoxicity (SKOV3) 0% [at 11.6 µM] | activity change, negative = cytotoxicity (Tov-21-G) 0.351% [at 11.6 µM] | activity change, negative = cytotoxicity (Tov112D) -1.72% [at 11.6 µM]

C[C@H]1CC[C@@]2(OC1)O[C@H]1CC3C4CC[C@H]5C[C@@H](O)CC[C@]5(C)C4CC(=O)[C@]3(C)[C@H]1[C@@H]2C (some centres not stated)
inactive: outcome (HACAT) inactive [at 17.4 µM] | Potency (C33A) | Potency (CAOV3) | outcome (CASKI) | Potency (Es-2) | Potency (HeLa) | Potency (Hek293T) | Potency (JEG-3) | Potency (OV90) | Potency (PA-1) | Potency (SKOV3) | Potency (Tov-21-G) | Potency (Tov112D)

C=C(C)[C@@H]1CC[C@]2(C(=O)O)CC[C@]3(C)[C@H](CCC4[C@@]5(C)CCC(=O)C(C)(C)C5C(O)C[C@]43C)C12 (some centres not stated)
inactive: outcome (HACAT) inactive [at 17.4 µM] | Potency (C33A) | Potency (CAOV3) | outcome (CASKI) | Potency (Es-2) | Potency (HeLa) | Potency (Hek293T) | Potency (JEG-3) | Potency (OV90) | Potency (PA-1) | Potency (SKOV3) | Potency (Tov-21-G) | Potency (Tov112D)

CCc1cc(CC[C@]2(C3CCCC3)CC(O)=C(Cc3nc4nc(C)cc(C)n4n3)C(=O)O2)cc(CC)n1
inactive: outcome (HACAT) | Potency (C33A) | Potency (CAOV3) | outcome (CASKI) | Potency (Es-2) | Potency (HeLa) | Potency (Hek293T) | Potency (JEG-3) | Potency (OV90) | Potency (PA-1) | Potency (SKOV3) | Potency (Tov-21-G) | Potency (Tov112D)

CC1(C)CC[C@]2(C(=O)O[C@@H]3O[C@H](CO)[C@@H](O)[C@H](O)[C@H]3O)[C@H](O)C[C@]3(C)C(=CCC4[C@@]5(C)CC[C@H](O[C@@H]6OC[C@@H](O)[C@H](O)[C@H]6O)[C@@](C)(C(=O)O)C5CC[C@]43C)[C@@H]2C1 (some centres not stated)
inactive: outcome (HACAT) inactive [at 17.4 µM] | Potency (C33A) | Potency (CAOV3) | outcome (CASKI) | Potency (Es-2) | Potency (HeLa) | Potency (Hek293T) | Potency (JEG-3) | Potency (OV90) | Potency (PA-1) | Potency (SKOV3) | Potency (Tov-21-G) | Potency (Tov112D)

CC1=CC(=O)CC(C)(C)C1CCC(C)O[C@@H]1O[C@H](CO)[C@@H](O)[C@H](O)[C@H]1O (some centres not stated)
inactive: outcome (HACAT) | Potency (C33A) | Potency (CAOV3) | outcome (CASKI) | Potency (Es-2) | Potency (HeLa) | Potency (Hek293T) | Potency (JEG-3) | Potency (OV90) | Potency (PA-1) | Potency (SKOV3) | Potency (Tov-21-G) | Potency (Tov112D)

C=C(C)[C@@H]1CC[C@]2(C)CC[C@]3(C)C(CCC4[C@@]5(C)CC[C@H](O)C(C)(C)C5CC[C@]43C)C12 (some centres not stated)
inactive: outcome (HACAT) inactive [at 17.4 µM] | Potency (C33A) | Potency (CAOV3) | outcome (CASKI) | Potency (Es-2) | Potency (HeLa) | Potency (Hek293T) | Potency (JEG-3) | Potency (OV90) | Potency (PA-1) | Potency (SKOV3) | Potency (Tov-21-G) | Potency (Tov112D)

Source: PubChem BioAssay (NCATS)
